Inhibition data for 58 molecules are collected here from PubChem BioAssay AID1259311 (ICCB-Longwood Screening Facility, Harvard Medical School, 2017).

Values joined by “and” are separate entries in the source; they are usually repeats but may differ in a detail not shown here. Equal values may be shown once. Out of some 330,000 compounds screened, about 1,100 (0.33%) were called active. Rule as the data show it: active = inhibition above about 85%; inactive = the rest. For the sample, actives were picked, then their nearest neighbours and some compounds at random. Some structures have more than one record in an assay (separate samples or runs), and their calls can disagree.

The assay in a line: growth inhibition of S. aureus RN4220, primary screen, OD600 (AID 1259311).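 Also: plate controls were untreated cells for no effect and reference antibiotic for full effect.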 The note with it: OD600, 16 h, stronger effect = higher value.
For the molecule `C/C(C=Nn1c(-c2cccnc2)n[nH]c1=S)=C\c1ccco1`, the inhibition was 12.6% (inactive).
As to `O=C1C=C(c2ccc3ncccc3c2)CC(c2ccc(F)cc2)C1` (stereo not drawn), the inhibition was -2.12% (inactive).
Turning to `O=C(NN=Cc1cc([N+](=O)[O-])ccc1O)C12CC3CC(CC(C3)C1)C2`, the inhibition is 63.4% (inactive).
`O=C(NN=Cc1c[nH]c2ccccc12)c1[nH]c2ccc(Br)cc2c1-c1ccccc1`: the inhibition was 86.5% (active).
With `O=c1c2ccccc2nc(/C=C/c2ccc(F)cc2)n1-c1ccccc1O`, the inhibition is 97.2% (active).
Take `CC(=NNC(=O)CNc1ccccc1)c1ccccc1`: the inhibition was 0.316% (inactive).
For `OCCC1CC(O)C(O)[C@@]2(CCCc3ccccc3O2)O1` (stereo partly drawn), the inhibition was -1.69% (inactive) and 51.2% (inactive) and 98.7% (active).
As for `NC(=O)N1CCCC1C(=O)Nc1ccc(Cl)c(Cl)c1` (stereo not drawn), the inhibition was 0.288% (inactive).
In the case of `CCC1=C2CCC3C(=O)N(CC)C(=O)C3C2[C@@]2(Cc3ccccc3)C(=NCCOC)OC(=O)N2C1=O` (stereo partly drawn), the inhibition is 4.23% (inactive).
For `Cc1c(CCO)sc[n+]1CC(=O)OC12CC3CC(CC(C3)C1)C2`, the inhibition was 4.95% (inactive).
With `Cc1ccc(NS(=O)(=O)c2cc([N+](=O)[O-])ccc2NN=Cc2sc(N3CCOCC3)nc2-c2ccccc2)c(C)c1`, the inhibition is -5% (inactive).
Turning to `OCCC1CC(O)C(O)[C@]2(Cc3ccccc3O2)O1` (stereo partly drawn), the inhibition is 1.1% (inactive) and -0.123% (inactive) and 7.32% (inactive).
For `CC(=O)Nc1cccc(C(C)=NNc2ccc(S(=O)(=O)Nc3ccccc3C(=O)O)cc2[N+](=O)[O-])c1`, the inhibition was -10.1% (inactive).
On to `Cc1nc2c(-c3ccccc3)c(C)[nH]n2c(=O)c1Cl`, for which the inhibition was 5.58% (inactive).
Consider `O=C(NCc1ccccc1)C1=CC(c2ccc(C(F)(F)F)cc2)CC(OCc2ccc(CO)cc2)O1` (stereo not drawn), for which the inhibition is 5.86% (inactive).
For `COc1c(N2CCN(C(=S)Nc3ccccc3F)C(C)C2)c(F)cc2c(=O)c(C(=O)O)cn(C3CC3)c12` (stereo not drawn), the inhibition is 99.8% (active).
As for `Cc1cccc(NC(=S)NN=C(c2ccccc2)C(C)C)c1`, the inhibition is -4.52% (inactive).
As for `O=C(O)CCC(=NNc1ncc(C(F)(F)F)cc1Cl)C(=O)O`, the figure is 4.71% (inactive); as for `C1=CC2CCN(Cc3ccccc3)Cc3cccc(c32)C1` (stereo not drawn), 4.59% (inactive).
For the molecule `CN(C)c1ccc(C(=NO)C(F)(F)F)cc1`, the inhibition is 19.2% (inactive).
As for `COC(=O)Cc1ccc(OCC(=O)NC2CCCC2)cc1`, the figure is 2.26% (inactive); as for `COc1ccc(-c2csc3ncnc(N4CCN(S(=O)(=O)c5cccc(F)c5)CC4)c23)cc1`, 2.78% (inactive).
Regarding `CCOC(=O)C1C2COc3ccc(Br)cc3C2N2C(=O)N(c3ccc(C(F)(F)F)cc3)C(=O)[C@@]12C` (stereo partly drawn), the inhibition is -6.79% (inactive).
Turning to `CNC(=S)NN=C(C)c1ccc(C(C)(C)C)cc1`, the inhibition is 0.974% (inactive).
As to `COc1ccc(S(=O)(=O)Nc2ccc3c(c2)C(=O)N(C(C)CO)CC(C)C(CN(C)CC2CC2)O3)cc1` (stereo not drawn), the inhibition was 1.05% (inactive).
As for `COc1cccc(C(=O)NCC(=O)NN=Cc2c(C)[nH]c3ccccc23)c1`, the inhibition is 4.11% (inactive).
Turning to `COc1ccc(C(CCN(Cc2ccc(OC)c(OC)c2)C(=O)CCl)c2ccccc2)cc1` (stereo not drawn), the inhibition is 85.5% (active).
For `N#CC(=NNc1cc(Cl)cc(Cl)c1)c1nnc2n1CCCCC2`, the inhibition was 0.845% (inactive).
On to `Cn1c(SCC(=O)NN=Cc2ccc([N+](=O)[O-])s2)nnc1-c1ccccc1`, for which the inhibition is 94.9% (active).
Regarding `N#CC(=C(O)c1ccco1)c1ccccn1`, the inhibition was 2.69% (inactive).
Consider `COc1ccc(C(=O)NN=Cc2ccc(OC)c(CN3CCCc4ccccc43)c2)cc1`, for which the inhibition is 0.711% (inactive).
Consider `COC(=O)[C@@]1(Cc2ccc(OC)cc2)C2c3cc(C(=O)N4CCCC4)n(CCSCCO)c3CC2CN1C(=O)c1ccccc1` (stereo partly drawn), for which the inhibition is 3.17% (inactive).
For the molecule `CCCOc1ccc(NC=CC(=O)C(C)(C)C)cc1`, the inhibition was 7.56% (inactive).
For `COc1ccc(C=NNC(=O)C(=O)N2CCCCCC2)cc1` the value was 0.0129% (inactive).
Turning to `CN1CCN(N=Cc2nc(-c3ccccc3Cl)n3ccccc23)CC1`, the inhibition was 7.72% (inactive).
As for `CCCn1c(=O)c(C(=O)Nc2cc(C)ccn2)c(O)c2ccccc21`, the figure is 8.88% (inactive).
Take `CC(C)(C)OC(=O)NC(Cc1ccccc1)C(=O)NC(CO)C(O)C1CC1C(=O)NC1CC1` (stereo not drawn): the inhibition is 2.57% (inactive).
In the case of `O=C(Nc1nnc(-c2ccccc2)o1)c1cc(-c2cccs2)nc2ccccc12`, the inhibition is 100% (active).
Regarding `Cc1cc(Cl)ccc1OCCCC(=O)NN=Cc1cccc([N+](=O)[O-])c1`, the inhibition is -5.47% (inactive).
For `CCCCCN1CC(O)=C(c2ccccc2)C1=N` the value was 7.74% (inactive); for `COc1ccc(CN2CCC(=O)N(C(CO)CC(C)C)CC2)cc1` (stereo not drawn), 3.45% (inactive).
For the molecule `O=S(=O)(NCc1ccccn1)c1ccc(Br)s1`, the inhibition is 8.79% (inactive).
Turning to `Cc1ccc(N2C(=O)C3N=NN(CC(=O)N4N=C(c5cccc6ccccc56)CC4c4ccccc4)C3C2=O)cc1` (stereo not drawn), the inhibition was 1.33% (inactive).
For the molecule `Cc1ccc(C=NNC(=O)CSc2nc3ccccc3n2C)s1`, the inhibition was 0.496% (inactive).
As for `S=C(Nc1ccccc1)Nc1ccc2ccccc2c1`, the figure is -8.9% (inactive).
In the case of `COc1ccc(C=NNc2ccc([N+](=O)[O-])cc2S(=O)(=O)N2CCN(C)CC2)cc1`, the inhibition is -2.66% (inactive).
For `COc1ccc(C(C)=NNC(=O)C(NC(=O)c2ccccc2)c2n[nH]c(=O)c3ccccc23)c(OC)c1` (stereo not drawn), the inhibition was 1.72% (inactive).
As for `COc1ccccc1CN1CCN(C(c2ccccc2)c2ccccc2)CC1`, the figure is -0.651% (inactive); as for `CCOC(=O)C=c1sc(=C(C#N)C(=O)OCC)n(-c2ccccc2)c1=O`, -0.54% (inactive); as for `CC(C)c1ccc2c(c1)c(SC(C)(C)C)c(CC(C)(C)C(=O)O)n2Cc1ccc(Cl)cc1`, 100% (active).
For `Nc1nonc1C(=O)NN=Cc1ccc([N+](=O)[O-])o1` the value was 21.6% (inactive).
With `COc1ccc(/C=C/C(=O)c2cc(Br)ccc(=O)c2O)cc1`, the inhibition was 94.3% (active).
As to `O=C1C2N=NN(CC(=O)N3N=C(c4cccc5ccccc45)CC3c3ccccc3)C2C(=O)N1c1ccccc1` (stereo not drawn), the inhibition was 7.1% (inactive).
`O=C(Cn1cnc2ccccc21)NN=Cc1ccccn1`: the inhibition was -0.52% (inactive).
For `O=C(NN=Cc1ccsc1)c1cc(-c2cccs2)nc2ccccc12`, the inhibition was 2.77% (inactive).
Regarding `O=C(/C=C/c1ccc([N+](=O)[O-])o1)NNC(=O)c1ccc(F)cc1`, the inhibition is 99.6% (active).
`O=C1CS/C(=N/N=Cc2ccncc2)N1`: the inhibition was 2.12% (inactive).
On to `Cc1[nH]n(-c2cccc(Cl)c2)c(=O)c1-c1ccc(Cl)cc1`, for which the inhibition is 106% (active).
